According to the supplement of paper PMC8728848:
Only a selection was taken, and the strongest signals are over-represented in it overall.

B1: Gal 1 (Canis lupus) (protein)
chain: MACGLVASNLSLKPGQCLRVQCEVVPEAKSFVLNLGKDGDNLCLHFNPRFEAHGDVNTIVCNSKDGGAWGEELRESAFPFQPGTVTEVCISFDQADLTIKLPDGYTFKFPNRLNLEAISYLAADGDMKIKCLAFD
B2: Tap1 (Sordaria macrospora), Q50IV4 (protein)
chain: MSHHHHHHHHYTLHLRLINDTSDTLTLVEQTSWWGKNTIWSQVRSTGVHVLSMAASGSSGMLRFQTSKGDFFAVAVGVHNYKRWCDVLVDTADEAPLTKLHPKYYDDKDAKYQALWAQASEFEAKSKSGKTVRIKFYQADGNVLRATVEYL

Legend:
Assay in all cases: glycan array binding signal (z-score within array); higher = stronger binding
Details in all cases: glycan notation: IUPAC condensed, linker removed
Fuc(a1-2)Gal(b1-3)GalNAc = target: Fuc(a1-2)Gal(b1-3)GalNAc
In short: (§1)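 The Consortium for Functional Glycomics database supplied 3228 glycan arrays, of which those lacking an available protein sequence were dropped. The binding signal, a within-array Z-score, was averaged across arrays of the same protein sequence and across linkers. Negative scores can be read as non-binding.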

[1] = target: Fuc(a1-2)Gal(b1-3)GalNAc(b1-3)Gal
In short: as §1

[2] = target: Fuc(a1-2)Gal(b1-3)GlcNAc(b1-3)[Fuc(a1-3)[Gal(b1-4)]GlcNAc(b1-6)]Gal(b1-4)Glc
In short: as §1

[3] = target: Fuc(a1-2)Gal(b1-4)GlcNAc(b1-3)Gal(b1-4)GlcNAc(b1-3)Gal(b1-4)GlcNAc
In short: as §1

Fuc(a1-2)Gal6S(b1-4)Glc = target: Fuc(a1-2)Gal6S(b1-4)Glc
In short: as §1

[4] = target: Gal(a1-3)Gal(b1-3)[Fuc(a1-4)]GlcNAc(b1-2)Man(a1-3)[Gal(a1-3)Gal(b1-3)[Fuc(a1-4)]GlcNAc(b1-2)Man(a1-6)]Man(b1-4)GlcNAc(b1-4)GlcNAc
In short: as §1

[5] = target: Gal(b1-3)Gal(b1-4)GlcNAc(b1-2)Man(a1-3)[Gal(b1-3)Gal(b1-4)GlcNAc(b1-2)Man(a1-6)]Man(b1-4)GlcNAc(b1-4)GlcNAc
In short: as §1

[6] = target: Gal(b1-3)GalNAc(b1-3)Gal(a1-4)Gal(b1-4)Glc
In short: as §1

[7] = target: Gal(b1-3)GalNAc(b1-4)Gal(b1-4)Glc
In short: as §1

[8] = target: Gal(b1-4)GlcNAc(a1-6)Gal(b1-4)GlcNAc
In short: as §1

[9] = target: Gal(b1-4)GlcNAc(b1-2)Man(a1-3)Man(b1-4)GlcNAc(b1-4)GlcNAc
In short: as §1

[10] = target: Gal(b1-4)GlcNAc(b1-2)[Gal(b1-4)GlcNAc(b1-4)]Man(a1-3)[Gal(b1-4)GlcNAc(b1-2)Man(a1-6)]Man(b1-4)GlcNAc(b1-4)GlcNAc
In short: as §1

[11] = target: Gal(b1-4)GlcNAc(b1-2)[Gal(b1-4)GlcNAc(b1-4)]Man(a1-3)[Gal(b1-4)GlcNAc(b1-2)[Gal(b1-4)GlcNAc(b1-6)]Man(a1-6)]Man(b1-4)GlcNAc(b1-4)GlcNAc
In short: as §1

Gal3S(b1-3)GlcNAc = target: Gal3S(b1-3)GlcNAc
In short: as §1

Gal3S(b1-4)GlcNAc6S = target: Gal3S(b1-4)GlcNAc6S
In short: as §1

[12] = target: Gal3S(b1-4)[Fuc(a1-3)]Glc6S
In short: as §1

GalNAc(a1-3)GalNAc = target: GalNAc(a1-3)GalNAc
In short: as §1

Glc(b1-6)Glc = target: Glc(b1-6)Glc
In short: as §1

GlcA(b1-3)GlcNAc = target: GlcA(b1-3)GlcNAc
In short: as §1

[13] = target: GlcNAc(a1-4)Gal(b1-4)GlcNAc(b1-3)Gal(b1-4)Glc
In short: as §1

GlcNAc(b1-6)GalNAc = target: GlcNAc(b1-6)GalNAc
In short: as §1

[14] = target: Neu5Ac(a2-3)Gal(b1-3)GalNAc6S
In short: as §1

[15] = target: Neu5Ac(a2-3)Gal(b1-3)GlcNAc(b1-3)Gal(b1-4)GlcNAc
In short: as §1

[16] = target: Neu5Ac(a2-3)Gal(b1-3)GlcNAc6S
In short: as §1

[17] = target: Neu5Ac(a2-3)Gal(b1-4)GlcNAc(b1-2)Man(a1-3)[GlcNAc(b1-2)Man(b1-4)GlcNAc(b1-2)Man(a1-6)]Man(b1-4)GlcNAc(b1-4)GlcNAc
In short: as §1

[18] = target: Neu5Ac(a2-3)Gal(b1-4)[Fuc(a1-3)]GlcNAc(b1-6)[Gal(b1-3)]GalNAc
In short: as §1

[19] = target: Neu5Ac(a2-3)Gal6S(b1-4)[Fuc(a1-3)]GlcNAc
In short: as §1

[20] = target: Neu5Ac(a2-3)GalNAc(b1-4)GlcNAc
In short: as §1

[21] = target: Neu5Ac(a2-3)[GalNAc(b1-4)]Gal(b1-4)Glc
In short: as §1

Neu5Ac(a2-6)Gal = target: Neu5Ac(a2-6)Gal
In short: as §1

[22] = target: Neu5Ac(a2-6)Gal(b1-4)GlcNAc(b1-3)Gal(b1-3)GlcNAc
In short: as §1

[23] = target: Neu5Ac(a2-6)Gal(b1-4)GlcNAc6S
In short: as §1

[24] = target: Neu5Ac(a2-8)Neu5Ac(a2-8)Neu5Ac
In short: as §1

[25] = target: Neu5Ac9Ac(a2-6)Gal(b1-4)GlcNAc
In short: as §1

[26] = target: Neu5Ac(a2-3)Gal(b1-4)[Fuc(a1-3)]GlcNAc(b1-3)Gal(b1-4)GlcNAc
In short: as §1

[27] = target: Neu5Ac(a2-6)Gal(b1-4)GlcNAc(b1-3)Gal(b1-4)[Fuc(a1-3)]GlcNAc(b1-3)Gal(b1-4)[Fuc(a1-3)]GlcNAc
In short: as §1

[28] = target: Neu5Gc(a2-3)Gal(b1-3)[Fuc(a1-4)]GlcNAc
In short: as §1

| Binder | glycan array binding signal (z-score) (Fuc(a1-2)Gal(b1-3)GalNAc) | glycan array binding signal (z-score) [1] | glycan array binding signal (z-score) [2] | glycan array binding signal (z-score) [3] | glycan array binding signal (z-score) (Fuc(a1-2)Gal6S(b1-4)Glc) | glycan array binding signal (z-score) [4] | glycan array binding signal (z-score) [5] | glycan array binding signal (z-score) [6] | glycan array binding signal (z-score) [7] | glycan array binding signal (z-score) [8] | glycan array binding signal (z-score) [9] | glycan array binding signal (z-score) [10] | glycan array binding signal (z-score) [11] | glycan array binding signal (z-score) (Gal3S(b1-3)GlcNAc) | glycan array binding signal (z-score) (Gal3S(b1-4)GlcNAc6S) | glycan array binding signal (z-score) [12] | glycan array binding signal (z-score) (GalNAc(a1-3)GalNAc) | glycan array binding signal (z-score) (Glc(b1-6)Glc) | glycan array binding signal (z-score) (GlcA(b1-3)GlcNAc) | glycan array binding signal (z-score) [13] | glycan array binding signal (z-score) (GlcNAc(b1-6)GalNAc) | glycan array binding signal (z-score) [14] | glycan array binding signal (z-score) [15] | glycan array binding signal (z-score) [16] | glycan array binding signal (z-score) [17] | glycan array binding signal (z-score) [18] | glycan array binding signal (z-score) [19] | glycan array binding signal (z-score) [20] | glycan array binding signal (z-score) [21] | glycan array binding signal (z-score) (Neu5Ac(a2-6)Gal) | glycan array binding signal (z-score) [22] | glycan array binding signal (z-score) [23] | glycan array binding signal (z-score) [24] | glycan array binding signal (z-score) [25] | glycan array binding signal (z-score) [26] | glycan array binding signal (z-score) [27] | glycan array binding signal (z-score) [28] |
| --- | --- | --- | --- | --- | --- | --- | --- | --- | --- | --- | --- | --- | --- | --- | --- | --- | --- | --- | --- | --- | --- | --- | --- | --- | --- | --- | --- | --- | --- | --- | --- | --- | --- | --- | --- | --- | --- |
| B1 | -0.289 | -0.33 | 0.066 | 0.432 | -0.234 | -0.274 | 6.47 | -0.328 | -0.297 | 2.97 | 1.75 | 5.5 | 6.78 | 3.33 | 4.69 | -0.286 | -0.323 | -0.343 | -0.294 | -0.318 | -0.33 | -0.333 | 1.66 | -0.31 | 3.31 | -0.244 | -0.322 | -0.307 | -0.292 | -0.257 | -0.32 | -0.332 | -0.324 | -0.303 |  |  |  |
| B2 |  |  |  |  |  |  |  |  |  |  |  |  |  |  |  |  |  |  |  |  |  |  |  |  |  |  |  | -0.247 |  |  |  |  |  |  | -0.144 | -0.176 | -0.24 |
